In the library only some 8% were active in any assay of this set; here they are far more common.
Pyk2 oligo antag – antagonists of human Pyk2 oligomerization. 99,000 compounds, 0.83% hits. Q293 cells, Pyk2 FERM NanoBiT luminescence; active compounds read low. AID 1347419. z-score (the deposit names both 25 µM and 10 µM). Q14289;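 active = Z-score of -3 or lower, scaled per plate to the spread of control and sample wells; inactive = z-score above -3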;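 also: negative z-score means lost luminescence so less FERM oligomerization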
Target sequence (Q14289 whole entry, looked up): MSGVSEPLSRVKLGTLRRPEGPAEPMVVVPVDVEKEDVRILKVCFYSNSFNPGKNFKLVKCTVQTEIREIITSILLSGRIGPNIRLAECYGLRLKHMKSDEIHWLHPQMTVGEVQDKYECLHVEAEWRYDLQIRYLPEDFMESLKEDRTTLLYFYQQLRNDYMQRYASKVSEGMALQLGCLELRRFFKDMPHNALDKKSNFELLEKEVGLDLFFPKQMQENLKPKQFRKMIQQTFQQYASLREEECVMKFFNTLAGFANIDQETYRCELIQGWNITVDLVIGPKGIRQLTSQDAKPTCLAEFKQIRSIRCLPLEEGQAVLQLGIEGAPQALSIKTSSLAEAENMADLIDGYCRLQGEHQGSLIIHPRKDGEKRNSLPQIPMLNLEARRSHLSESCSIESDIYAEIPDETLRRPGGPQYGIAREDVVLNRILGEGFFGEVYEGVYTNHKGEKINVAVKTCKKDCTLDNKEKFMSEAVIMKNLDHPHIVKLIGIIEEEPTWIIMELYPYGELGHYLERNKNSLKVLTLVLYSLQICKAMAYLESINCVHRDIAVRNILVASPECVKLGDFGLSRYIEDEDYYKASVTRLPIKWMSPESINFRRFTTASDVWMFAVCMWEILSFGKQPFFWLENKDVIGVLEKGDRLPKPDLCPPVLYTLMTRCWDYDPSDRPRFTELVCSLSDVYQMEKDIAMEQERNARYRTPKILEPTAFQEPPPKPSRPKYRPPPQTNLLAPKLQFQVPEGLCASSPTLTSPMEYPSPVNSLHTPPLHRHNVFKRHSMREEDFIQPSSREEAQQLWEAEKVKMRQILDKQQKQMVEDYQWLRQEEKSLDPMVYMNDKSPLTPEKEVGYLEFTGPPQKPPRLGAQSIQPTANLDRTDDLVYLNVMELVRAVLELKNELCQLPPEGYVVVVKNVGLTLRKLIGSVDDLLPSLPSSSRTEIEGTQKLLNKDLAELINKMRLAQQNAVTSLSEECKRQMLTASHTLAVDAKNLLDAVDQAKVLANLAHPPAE
PostGolgi yeast – growth inhibition of a yeast mutant, post-Golgi transport screen; AID 739; 98,000 compounds, 0.9% hits; inhibition, % at 10 µM; post-Golgi transport phenotypic cell assay;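 also: yeast cells grown in 1536-well plates; yeast grown about 18 h at 30C before absorbance read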
Cav32 inh – human Cav3.2 channel inhibition, primary screen; O95180; Cav3.2-expressing cells, Fluo-4 calcium fluorescence FDSS; active compounds read low; B-score at 10 µM; 100,000 compounds, 4% hits; AID 449739;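 active = single-dose well whose peak fluorescence ratio is a statistical outlier from its plate by either plate-standardised score or position-corrected B-score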
PostGolgi ctrl – inhibits growth of the yeast control strain. efflux-deficient yeast background strain, growth absorbance A615, 16 h. inhibition, % at 10 µM. 98,000 compounds, 5% hits. AID 738
* hit, by the source's call; · = no result given. Rule as the data show it, unless noted: active = inhibition above about 30%; inactive = the rest.

SMILES	Pyk2 oligo antag	PostGolgi yeast	Cav32 inh	PostGolgi ctrl
CC(C)(C)Cc1nc(-c2ccc(Cl)cc2)no1	0.47	-7.1	0.599	10.9
CCOc1ccc(OCCSc2nnnn2-c2ccccc2)cc1	-4.09*	-4.9	-2.62	20.4
O=C(CCCn1c(=S)[nH]c2cc3c(cc2c1=O)OCO3)N1CCN(c2ccc(F)cc2)CC1	-1.68	-1.8	-4.34	8.1
CC(C(=O)N(C1CC1)C1(C(=O)Nc2ccccc2)CCCC1)N1C(=O)c2ccccc2C1=O (configuration not stated)	-0.73	1.6	-2.02	45.0*
Cn1cccc1Cc1nnc(SCC(=O)Nc2cccc(F)c2)n1-c1ccc(F)cc1	·	-2.4	-7.32*	13.6
COc1cc(S(=O)(=O)NC(C)C)ccc1Cl	-0.39	1.4	-0.0428	5.6
CCC(=O)Nc1cccc(Oc2nc(C)cc(C)c2C#N)c1	·	-1.9	0.213	2.7
Cc1ccc(C)c(N(CC(N)=O)S(C)(=O)=O)c1	-0.83	-2.6	1.31	16.2
CCc1ccccc1NC(=O)c1ccc(CN2CCC(Cc3ccccc3)CC2)cc1	0.15	0.5	-7.83*	6.8
O=C(NCc1ccccn1)Nc1cccc(NC(=O)NCc2ccccn2)c1	-1.16	-0.9	0.663	16.9
CCSc1nnc(Cc2cc(=O)[nH]c(=O)[nH]2)n1-c1cc(C)ccc1C	-0.97	-6.4	0.407	30.1*
O=C1C2C3C=CC(C3)C2C(=O)N1/N=C/c1cn(Cc2ccc(F)cc2)c2ccccc12 (configuration not stated)	-0.43	-11.0	-3.35	37.3*
COc1ccccc1-c1noc(-c2cccs2)n1	-1.22	-1.5	-0.95	32.1*
O=C(NC1CS(=O)(=O)CC1NCc1ccccc1)c1ccccc1 (configuration not stated)	-0.17	-2.2	-0.355	12.4
Cc1cc2c(c(=O)n1Cc1ccccn1)C(c1ccc3c(c1)OCO3)C(C#N)=C(N)O2 (configuration not stated)	-0.19	-1.2	0.704	-0.7
CCOC(=O)c1cccc(NC(=O)CS(=O)(=O)Cc2nc(-c3cccc(OC)c3)oc2C)c1	1.03	-5.7	-5.19*	0.3
COc1ccc(N(C)C(=O)CCS(=O)(=O)c2cccc3nonc23)c(OC)c1	-0.38	-1.1	0.473	33.6*
Cc1[nH]nc(N=CC2=C(O)CC(c3ccco3)CC2=O)c1-c1ccccc1 (configuration not stated)	-0.96	3.6	-0.694	45.4*
CC1CCc2cc(F)ccc2N1C(=O)c1ccc2c(c1)OCO2 (configuration not stated)	-0.87	0.0	-3.06	6.6
CC(C)(C)N1CC(c2nc3ccccc3n2CCOc2ccccc2)CC1=O (configuration not stated)	-0.67	7.7	-3.9*	-2.4
COC/C=C/C1=CC2=CC(=O)C(C)(OC(=O)c3cnc4ccccc4n3)C(=O)C2=CN1C1CCCC1 (configuration not stated)	·	·	0.97	·
CC(=O)Nc1ccc(S(=O)(=O)N2CCCc3ccccc32)cc1	-0.74	5.0	-0.915	4.9
O=C(c1ccccc1)c1ccc(C(=O)N2CCN(c3ccc(F)cc3)CC2)o1	0.07	-9.4	-3.03	-1.2
CCN(CC)CCN(C(=O)Cn1nnc(-c2ccc(OC)c(OC)c2)n1)C(C(=O)NC1CCCC1)c1ccc(F)cc1 (configuration not stated)	-0.23	-1.9	-0.53	3.9
N#Cc1c(N)c(C#N)c(-c2ccc3c(c2)OCO3)c2c1CCCC2	-2.61	6.0	-0.109	18.7
SMILES	Pyk2 oligo antag	PostGolgi yeast	Cav32 inh	PostGolgi ctrl
CCC(C)NS(=O)(=O)c1ccc(S(=O)(=O)N2CCCC3(CCCCC3)C2)cc1 (configuration not stated)	-0.66	-4.6	-6.35*	4.6
Oc1c(-c2cc(-c3ccco3)[nH]n2)ccc2ccccc12	-0.63	2.1	-1.31	8.6
O=C(CN1CCOCC1)Nc1cccc(Br)c1	1.62	-3.8	-0.158	30.8*
O=C(CSCc1ccc(F)cc1)NCc1ccco1	-0.08	5.3	-0.612	6.0
CCOC(=O)c1[nH]c(C)c(C(=O)NCc2ccc(Cl)cc2)c1C	0.27	1.0	-0.35	5.1
CCCOc1ccc2ccccc2c1/C=N/n1c(C)nnc1-n1nc(C)cc1C	-0.36	-3.2	-3.31*	23.0
CCCC1=Nc2cc(C(=O)NCCCOCC)ccc2Sc2ccccc21	-0.41	0.5	-6.01*	20.6
N#CC1=C(N)OC(c2ccccc2)=C(C#N)C1c1ccc2c(c1)OCO2 (configuration not stated)	-1.16	104.0*	0.9	97.8*
Cc1cccc(N2C(=O)CC(Sc3nnc(C)s3)C2=O)c1 (configuration not stated)	0.32	·	0.437	·
Cc1ccc(S(=O)(=O)N2CCCC2C(=O)Nc2nc3ccccc3s2)cc1 (configuration not stated)	-0.96	-10.5	-2.62	44.0*
O=C(Nc1ccccc1)c1nnsc1S(=O)c1ccc(Cl)cc1 (configuration not stated)	0.81	104.7*	0.457	101.6*
Cc1nnc(N2C(=O)C(O)=C(C(=O)c3ccco3)C2c2ccc(F)cc2)s1 (configuration not stated)	·	-2.4	0.476	3.8
CCN(CC)c1ccc2cc(S(=O)(=O)c3ccc(Cl)cc3)c(=O)oc2c1	·	·	-4.08*	·
CCOC(=O)Cc1csc(NC(=O)COc2ccc3ccccc3c2)n1	1.34	-6.5	-10*	-2.4
CCCCCCC(=O)c1c(C)[nH]c(C(=O)OCC)c1C	-1.6	-8.3	-2.16	17.2
COC(=O)C(NC(=O)c1ccc(F)cc1)(Nc1ncc(S(=O)(=O)c2ccc([N+](=O)[O-])cc2)s1)C(F)(F)F (configuration not stated)	-1.07	4.2	-8.16*	0.7
Cc1ccc(CC2CC(=O)N(c3nc4ccccc4n3C)C2=O)cc1 (configuration not stated)	0.66	0.5	-1.27	-2.6
COc1ccc(CNC(=O)c2csc(Cc3ccc(Cl)cc3)n2)cc1	-2.03	-8.0	·	22.2
O=C(NCC1CCCO1)C(c1cccs1)N(Cc1cccs1)C(=O)Cn1nnc(-c2cccs2)n1 (configuration not stated)	-0.77	·	-7.13*	·
CN(C)c1ccc(C(CC(=O)O)NC(=O)c2ccc(Cl)cc2)cc1 (configuration not stated)	0.98	3.6	·	-6.1
COc1ccc(C(=O)NC(=S)NCC2CCCO2)cc1 (configuration not stated)	-0.13	·	·	·
CCOc1cc(C)c(Cl)cc1S(=O)(=O)NCc1ccc2c(c1)OCO2	0.24	12.2	·	7.1
COCC(C)n1c(C)cc(C(=O)COC(=O)c2oc3ccccc3c2C)c1C (configuration not stated)	-0.05	4.3	-5.76*	10.9
O=C(Cn1ccc(C(F)(F)F)n1)N/N=C/c1cccs1	0.86	·	·	·
COc1ccc(NC(=O)CCOc2ccccc2)cc1	-0.48	-4.7	-0.111	2.7
SMILES	Pyk2 oligo antag	PostGolgi yeast	Cav32 inh	PostGolgi ctrl
Cc1cc(C(C)(C)C)oc1C(=O)N(CC(=O)NC1CCCC1)Cc1ccc(F)cc1	0.16	-3.5	-1.33	8.1
COC(=O)c1cccc(NC(=O)CSc2nnc(C)n2Cc2ccccc2)c1	0.58	4.3	-0.735	0.1
O=C(CN1CCCN(Cc2ccc(F)cc2Cl)C1=O)NC1CCCCCC1	-0.78	-5.8	-3.97	13.6
COC(=O)c1cc2c(-c3ccccc3)cc3ccccn3c-2c1C(=O)OC	1.85	5.5	-1.73	42.6*
Clc1ccccc1-c1nnn(Cc2ccc(-c3nn[nH]n3)cc2)n1	-0.5	4.9	-4.85*	-1.9
COc1cc(/C=N/NC(=S)NCCN2CCOCC2)ccc1O	1.71	·	·	·
CCOC(=O)CSc1nnc(-c2ccc(OC)cc2OC)o1	-0.62	9.3	0.702	6.8
CCOC(=O)COc1ccc(S(=O)(=O)NCc2ccncc2)cc1	-0.54	1.9	-5.31*	12.3

Bioassay records from PubChem BioAssay.
